In PubChem BioAssay (NCATS):
Records with an inconclusive call do not appear. Activity calls are given as the source filed them. Calls come from the whole dose curve; as a rule, active = well fitted inhibition curve with a large enough effect; inconclusive = small, poorly fitted or top-dose-only effect; inactive = no such curve, though single readings can be large or run the other way.

What follows are molecules tested against Tyrosine-protein kinase Yes (Homo sapiens) (UniProt P07947) (assay: qHTS for small molecule inhibitors of Yes1 kinase: Primary Screen (AID 686947; note: nearly all actives have a fitted effect of over 60% in size)). Conditions: Yes1 kinase biochemical qHTS inhibition; series mostly up to 76.9 µM.
Source text: The Src family of non-receptor protein tyrosine kinases contains nine members, including Yes1, Src, Fyn, Lyn, and […]. These kinases have important roles in a variety of cellular functions, such as cell proliferation, survival, and differentiation. Src, the most well characterized member of this family, has been previously identified as a proto-oncogene. […] In melanoma, it has been shown that Yes1, and not other family members, such as Src, is functionally involved in the malignant phenotype. Additionally, a recent study examining the downregulation of Yes1 by shRNA found significant effects on cell survival/growth for basal-like and Her2-positive breast cancers. Despite the potential for Yes1 to be a target for the above-described cancers, there are very few reports on the identification of potent and selective inhibitors of Yes1 kinase. Antagonists of Yes1 would further elucidate Yes1 biology and help to confirm whether Yes1 is a viable target for therapeutic intervention in a variety of cancers.
A compound that inhibits Yes1 could be important for the treatment of various cancers in which Yes1 is highly expressed and can also be used as a tool compound to help further elucidate Yes1 biology. To that end, we have developed a sensitive HTS biochemical assay for Yes1 activity. This assay was screened against several small compound libraries to look for modulators of activity. Inhibition is the desired output for this assay.
NIH Molecular Libraries Probe Production Centers Network [MLPCN]
NIH Chemical Genomics Center [NCGC]
Two micoliter of Yes1 enzyme (columns 1-2, 5-48; Millipore, Billerica, MA) are dispensed into Greiner, white solid-bottom 1536-well assay plates; columns 3 and 4 receive buffer without Yes1 as a control for maximum inhibition. Compounds (23 nL) are then transferred via Kalypsys pin tool equipped with 1536-pin array (10 nL slotted pins, V&P Scientific, San Diego, CA). […] Following addition of compound and a 20 minute incubation, 1 uL of substrate (ATP and poly-E4Y from Sigma-Aldrich, St. Louis, MO) is added, and the biochemical reaction is allowed to progress for 60 minutes at room temperature. The production of ADP is then quantified by the ADP-Glo Kit (Promega, Madison, WI). First, 2 uL of the first kit reagent is added, and the reaction is incubated for 45 minutes; then, 4 uL of the second kit reagent are added and the reaction is incubated for 30 minutes at which time the luminescence is read on a Viewlux plate reader (Perkin-Elmer, Waltham, MA). The final concentration of reagents in the reaction are 4 nM Yes1, 0.1 mM ATP, 100 uM EGTA, 10 mM MgCl2, 0.3 mg/mL poly(E4Y), 50 mM Tris pH 7.5, 1 mM DTT, 150 mM NaCl, 0.01% Brij-35, and 5% glycerol. Data are normalized to DMSO-treated control columns with (maximum signal) and without (minimum signal) enzyme.
Potency is the fitted concentration of half-maximal effect.

Sequence of Tyrosine-protein kinase Yes (Homo sapiens) (P07947 whole entry, looked up): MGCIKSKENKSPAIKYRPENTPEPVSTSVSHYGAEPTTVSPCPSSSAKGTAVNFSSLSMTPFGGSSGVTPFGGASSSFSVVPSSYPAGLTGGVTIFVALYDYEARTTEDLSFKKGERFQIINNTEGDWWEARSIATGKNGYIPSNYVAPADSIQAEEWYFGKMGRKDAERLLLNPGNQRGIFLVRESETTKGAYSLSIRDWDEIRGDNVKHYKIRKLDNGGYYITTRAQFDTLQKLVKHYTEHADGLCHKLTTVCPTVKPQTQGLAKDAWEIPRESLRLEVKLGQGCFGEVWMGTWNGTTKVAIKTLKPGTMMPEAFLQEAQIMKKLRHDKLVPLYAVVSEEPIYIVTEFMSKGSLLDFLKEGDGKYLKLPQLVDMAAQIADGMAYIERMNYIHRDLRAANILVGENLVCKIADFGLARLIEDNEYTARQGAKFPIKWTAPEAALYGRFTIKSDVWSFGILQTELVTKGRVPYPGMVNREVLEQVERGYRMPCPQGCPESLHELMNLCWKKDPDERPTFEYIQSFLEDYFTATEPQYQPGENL

| Structure (SMILES) | Potency |
| --- | --- |
| Fc1ccc(-c2ncn(C3CCNCC3)c2-c2ccnc(Oc3cccc(C(F)(F)F)c3)n2)cc1 | inactive |
| CN(C)c1ccc2[nH]c(O)c(C=Nc3ccc(S(N)(=O)=O)cc3)c2c1 | 4.63 µM (active) |
| O=S1CCN(Cc2ccc(-c3ccc4ncnc(Nc5ccc(OCc6cccc(F)c6)c(Cl)c5)c4c3)o2)CC1 | 2.07 µM (active) |
| NC(=O)c1sc(-n2cnc3cc(C(F)(F)F)ccc32)cc1OCc1ccccc1Br | inactive |
| CNC(=O)c1cncc(C=Cc2c(Cl)cccc2Cl)c1 | 0.823 µM (active) |
| COc1ccc(-c2ccc3c(NC(=O)C4CC4)n[nH]c3n2)cc1 | 6.54 µM (active) |
| CC1=C(C(=O)Nc2ccc3n[nH]c(C)c3c2)C(c2ccc(C(F)(F)F)cc2)CC(=O)N1 (stereo not given) | 6.54 µM (active) |
| OCc1ccc(-c2nc(-c3ccc4c(c3)OCO4)c(-c3ccccn3)[nH]2)cc1 | inactive |
| COc1cc2ncnc(Nc3ccc4c(cnn4Cc4ccccc4)c3)c2cc1OC | 0.0328 µM (active) |
| COc1ccc2c(-c3ccnc(Nc4cccc(OC(F)(F)F)c4)n3)cnn2n1 | 26 µM (active) |
| COC(=O)c1sc(-n2cnc3cc(OC)c(OC)cc32)cc1OCc1ccccc1C(F)(F)F | 0.654 µM (active) |
| CN1CCC(C(=O)Nc2n[nH]c3nnc(-c4ccccc4)cc23)CC1 | 13 µM (active) |
| COc1ccc(-c2nn3ncccc3c2-c2ccnc(Nc3ccc(Cl)c(C(F)(F)F)c3)n2)cc1 | 3.68 µM (active) |
| Oc1cccc(-c2nc(-c3ccccc3)[nH]c2-c2ccncc2)c1 | 0.923 µM (active) |
| COc1cc2c(cc1Nc1nc(N3CCc4ccccc43)c3cc[nH]c3n1)N(C(=O)CN(C)C)CC2 | inactive |
| COc1ccccc1-c1cc(C=C2C(=O)Nc3ncc(Br)cc32)cc(Br)c1O | 0.733 µM (active) |
| CS(=O)(=O)CCNCc1ccc(-c2ccc3ncnc(Nc4ccc(OCc5ccccc5)c(C(F)(F)F)c4)c3c2)o1 | inactive |
| FC(F)(F)c1cccc(Nc2nccc(-c3cnn4nc(-c5ccccc5)ccc34)n2)c1 | 14.6 µM (active) |
| CN(c1ccc(NC(=O)NCCN2CCOCC2)cc1)c1ccnc(Nc2ccc(CS(C)(=O)=O)cc2)n1 | 11.6 µM (active) |
| CN1CCN(Cc2ccc(-c3cc4ncnc(Nc5ccc(OCc6cccc(F)c6)c(Cl)c5)c4s3)o2)CC1 | 0.823 µM (active) |

| Structure (SMILES) | Potency |
| --- | --- |
| COc1cc2ncn(-c3cc(OCc4ccccc4Cl)c(C(N)=O)s3)c2cc1OC | 5.19 µM (active) |
| CC(=O)Nc1cccc(C#Cc2cncnc2Nc2ccc(OCc3cccc(F)c3)c(Cl)c2)c1 | 23.2 µM (active) |
| Nc1nc(-c2ccccn2)c(-c2ccc3ncccc3n2)s1 | inactive |
| Fc1cccc(COc2ccc(Nc3ncncc3C#Cc3ccccc3)cc2Cl)c1 | inactive |
| NC(=O)CCc1ccccc1Oc1nccc(-c2c(-c3ccc(F)cc3)ncn2C2CCNCC2)n1 | inactive |
| COC(=O)Nc1nc2ccc(Oc3ccc(NC(=O)Nc4ccccc4)cc3)cc2[nH]1 | inactive |
| COc1cc(Nc2ncc3c(C)nc(-c4cccc(Oc5ccccc5)c4)n3n2)cc(OC)c1OC | 5.19 µM (active) |
| NS(=O)(=O)c1ccc(N=Nc2c(O)[nH]c3ccc(C(=O)NCCc4cnc[nH]4)cc23)cc1 | 2.6 µM (active) |
| CC(C)c1ccc2c(N=Nc3ccc(S(N)(=O)=O)cc3)c(O)[nH]c2c1 | inactive |
| CN1CCC(n2cnc(-c3ccc(F)cc3)c2-c2ccnc(NCCO)n2)CC1 | inactive |
| CCS(=O)(=O)c1ccc(OC)c(Nc2ncc(-c3cccc(F)c3)o2)c1 | 0.146 µM (active) |
| CS(=O)(=O)c1ccc(Oc2nccc(-c3c(-c4ccc(F)cc4)ncn3C3CCNCC3)n2)cc1 | inactive |
| O=C(OC1CNC(C#Cc2cc3ncnc(Nc4ccc5c(cnn5Cc5ccccc5)c4)c3s2)C1)N1CCOCC1 (stereo not given) | 1.04 µM (active) |
| CNC(=O)c1cncc(C=Cc2c(C)cccc2C)c1 | 0.463 µM (active) |
| COC(=O)Nc1nc2ccc(Oc3cccc(NC(=O)Nc4cc(C(F)(F)F)ccc4F)c3)cc2[nH]1 | 11.6 µM (active) |
| O=C(Nc1n[nH]c2nc(-c3ccc(O)cc3)c(Br)cc12)C1CC1 | 1.64 µM (active) |
| COc1ccc2cc(-c3c(-c4ccncc4)nc(-c4ccc(S(C)(=O)=O)cc4C)n3C)ccc2c1 | 1.84 µM (active) |
| CCn1c(-c2nonc2N)nc2cncc(C(=O)NCCNC)c21 | 1.3 µM (active) |
| NC(=O)c1cc(-c2ccc(F)cc2)cc(-c2ccncc2)c1N | inactive |
| CC(C)c1ccc(Nc2nccc(-c3cnn4ncccc34)n2)cc1 | 26 µM (active) |
